Screens as filed in PubChem.
In the library only some 12% were active in any assay of this set; here they are far more common.
HP1b binding inh: inhibitors of HP1-beta chromodomain binding to methylated histone tails. AlphaScreen HP1-beta / biotin-H3K9me3 peptide binding. Potency, µM (top dose mostly 114 µM), without a hit: at the highest dose activity change, negative = inhibition, hits mostly inhibitors. 390,000 tested, 0.56% active. AID 540317; also: nearly all actives have a fitted effect of over 70% in size
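Compound inhibition of the preformed complex between 50 nM HP1-beta and 50 nM biotinylated H3K9me3 peptide was read by AlphaScreen. Buffer was PBS pH 7.4 with 0.01% Tween-20. Incubations ran 30 min at room temperature, with 10 ug/mL donor/acceptor beads.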
JMJD2A Tudor: blocks the human JMJD2A Tudor domain; O75164; AlphaScreen JMJD2A-Tudor / H3K4me3 peptide binding; Potency, µM (doses to about 114 µM), for inactives: at the highest dose activity change, negative = inhibition, hits mostly inhibitors; 390,000 tested, 4.4% active; AID 504339; also: % is scaled to controls: 0 for no effect and ±100 for the full control effect; nearly all actives have a fitted effect of over 50% in size
Sfp PPTase inh: inhibitors of Bacillus subtilis Sfp phosphopantetheinyl transferase; Q9F4F7; Biochemical Sfp PPTase activity, qHTS; Potency, µM, for the others: largest response in the series, negative = inhibition, usual class: inhibitors; 310,000 tested, 3.5% active;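 also: the enzyme is Sfp with the accession as filed and its product quenches rhodamine fluorescence; 0% = enzyme reaction without inhibitor and -100% = no enzyme wells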
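Sfp 15 nM + cpd, 15 min RT; start w/ rhodamine-CoA 5 uM, BHQ-2-YbbR 12.5 uM (final); 50 mM Hepes pH 7.6, 10 mM MgCl2, 0.01% NP-40, 0.01% BSA; read 525/598 nm at 0 and 30 min.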
BAZ2B block: inhibitors of human BAZ2B bromodomain | AID 504333 | 360,000 tested, 4.4% active | Q9UIF8 | AlphaScreen BAZ2B-H3K14Ac peptide displacement | Potency, µM (doses to about 114 µM), without a hit: at the top dose activity change, negative = inhibition, hits mostly inhibitors; also: % is scaled to controls: 0 for no effect and ±100 for the full control effect; nearly all actives have a fitted effect of over 60% in size
Target sequence (Q9UIF8 whole entry, looked up): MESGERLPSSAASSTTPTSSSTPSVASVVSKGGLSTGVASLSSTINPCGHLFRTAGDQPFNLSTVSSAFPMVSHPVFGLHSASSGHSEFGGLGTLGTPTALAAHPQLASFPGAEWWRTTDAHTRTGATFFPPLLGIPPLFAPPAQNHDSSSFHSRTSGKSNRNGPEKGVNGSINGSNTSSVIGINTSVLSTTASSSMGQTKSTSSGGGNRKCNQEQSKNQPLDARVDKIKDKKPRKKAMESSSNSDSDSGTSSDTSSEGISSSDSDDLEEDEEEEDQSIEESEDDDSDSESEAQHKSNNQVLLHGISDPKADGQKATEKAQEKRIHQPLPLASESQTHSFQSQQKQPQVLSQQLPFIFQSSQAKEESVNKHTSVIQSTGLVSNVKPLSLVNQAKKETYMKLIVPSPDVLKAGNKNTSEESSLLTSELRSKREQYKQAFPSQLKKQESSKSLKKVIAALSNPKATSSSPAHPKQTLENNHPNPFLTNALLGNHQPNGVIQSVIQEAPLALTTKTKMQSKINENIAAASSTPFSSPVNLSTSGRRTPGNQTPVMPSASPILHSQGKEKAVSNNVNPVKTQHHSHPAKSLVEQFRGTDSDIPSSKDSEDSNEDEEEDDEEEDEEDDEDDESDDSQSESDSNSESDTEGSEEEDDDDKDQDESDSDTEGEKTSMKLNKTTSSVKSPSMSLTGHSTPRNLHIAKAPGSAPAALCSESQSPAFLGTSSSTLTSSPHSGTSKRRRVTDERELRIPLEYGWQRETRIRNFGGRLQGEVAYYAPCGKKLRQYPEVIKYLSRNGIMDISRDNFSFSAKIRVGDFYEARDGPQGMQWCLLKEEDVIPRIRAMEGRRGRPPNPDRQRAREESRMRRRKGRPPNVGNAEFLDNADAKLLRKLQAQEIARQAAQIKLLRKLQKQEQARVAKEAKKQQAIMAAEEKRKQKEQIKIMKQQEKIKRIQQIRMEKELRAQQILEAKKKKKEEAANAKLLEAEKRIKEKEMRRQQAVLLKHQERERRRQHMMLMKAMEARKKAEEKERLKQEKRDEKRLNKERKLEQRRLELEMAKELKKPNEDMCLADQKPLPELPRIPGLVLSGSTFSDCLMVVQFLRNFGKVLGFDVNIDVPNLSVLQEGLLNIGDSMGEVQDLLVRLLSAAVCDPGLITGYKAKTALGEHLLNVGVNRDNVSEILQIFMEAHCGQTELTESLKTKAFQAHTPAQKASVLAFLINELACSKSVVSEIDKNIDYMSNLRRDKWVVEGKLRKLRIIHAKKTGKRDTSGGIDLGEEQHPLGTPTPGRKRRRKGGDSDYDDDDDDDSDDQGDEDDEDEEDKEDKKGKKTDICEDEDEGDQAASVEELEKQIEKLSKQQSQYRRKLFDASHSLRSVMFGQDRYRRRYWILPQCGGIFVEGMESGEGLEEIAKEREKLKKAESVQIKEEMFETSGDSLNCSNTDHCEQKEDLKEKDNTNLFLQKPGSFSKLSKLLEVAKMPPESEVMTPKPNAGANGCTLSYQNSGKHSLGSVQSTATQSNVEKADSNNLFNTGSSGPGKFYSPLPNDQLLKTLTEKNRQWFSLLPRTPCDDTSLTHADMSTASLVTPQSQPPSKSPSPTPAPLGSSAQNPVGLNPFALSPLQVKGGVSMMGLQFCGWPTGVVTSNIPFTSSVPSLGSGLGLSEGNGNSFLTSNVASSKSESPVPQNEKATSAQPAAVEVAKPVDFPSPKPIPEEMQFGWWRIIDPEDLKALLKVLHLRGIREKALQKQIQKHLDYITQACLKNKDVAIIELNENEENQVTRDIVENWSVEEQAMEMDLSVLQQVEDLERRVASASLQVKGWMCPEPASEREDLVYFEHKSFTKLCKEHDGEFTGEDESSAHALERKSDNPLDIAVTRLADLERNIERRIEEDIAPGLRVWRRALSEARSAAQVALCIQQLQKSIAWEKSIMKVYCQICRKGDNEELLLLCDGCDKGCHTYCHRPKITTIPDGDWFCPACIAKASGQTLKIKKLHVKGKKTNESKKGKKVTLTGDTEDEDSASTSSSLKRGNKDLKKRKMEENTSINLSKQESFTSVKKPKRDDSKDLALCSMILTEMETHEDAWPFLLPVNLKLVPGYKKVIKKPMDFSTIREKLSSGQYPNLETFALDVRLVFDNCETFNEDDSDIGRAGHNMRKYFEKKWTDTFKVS
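Complex of BAZ2B and biotin-H3K14Ac (50 nM apiece) forms over 30 min at RT, then faces library compounds up to 110 uM for another 30 min; AlphaScreen beads added, 20 min dark incubation, luminescence read.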
L3MBTL1 block: inhibitors of human L3MBTL1; AlphaScreen L3MBTL1–H3K9me1 peptide binding; AID 485360; Q9Y468; 230,000 tested, 0.66% active; Potency, µM (doses to about 57.1 µM), inactives show at the highest dose activity, negative = inhibition, hits mostly inhibitors; also: % is scaled to controls: 0 for no effect and ±100 for the full control effect; nearly all actives have a fitted effect of over 60% in size
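L3MBTL1 50 nM + b-AHA-H3(1-15)K9me1 75 nM, 30 min RT; compound added, 30 min RT; streptavidin donor/Ni-chelate acceptor beads 10 ug/mL each final, 30 min RT dark; AlphaScreen read.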
G9a block: G9a (human) methyltransferase inhibition. Q96KQ7. G9a H3K9 monomethylation, AlphaScreen, 2 h. Potency, µM (doses to about 102 µM), inactives show at the top dose activity, negative = inhibition, hits mostly inhibitors. 350,000 tested, 8.8% active. AID 504332; also: % is scaled to controls: 0 for no effect and ±100 for the full control effect; nearly all actives have a fitted effect of over 75% in size
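Compounds were preincubated with 20 nM G9a for 15 min, after which biotinylated H3K9 peptide (500 nM) and SAM (20 uM) started a 2 h room-temperature reaction. Monomethylated product was quantified by antibody-based AlphaScreen chemiluminescence.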
The depositor's hits bear a star; ? = inconclusive; . = not tested or not shown; [ ] = another dose, or the depositor's remark. Calls follow the shape of the dose curve; as a rule, active = well fitted curve in the direction sought with a large enough effect; inconclusive = small, poorly fitted or top-dose-only effect, or another doubt; inactive = no such curve, though single readings can be large; an effect the other way counts as inactive or inconclusive. Potency is read from the fitted curve at half-maximal effect.

SMILES	HP1b binding inh	JMJD2A Tudor	Sfp PPTase inh	BAZ2B block	L3MBTL1 block	G9a block
CCOC(=O)c1[nH]c2ccccc2c1NC(=O)c1c(F)cccc1F	28.0%	-1.4%	.	0.0%	.	-10.3%[59 µM]
Cc1ccccc1OCC(=O)NCC(C)NC(=O)COc1ccccc1C (stereo not drawn)	2.2%[57 µM]	-7.7%[57.1 µM]	.	.	.	.
COc1ccc(C(=O)CCC(=O)Nc2ccc(N3CCCCC3)cc2)cc1OC	?	?	1.1%	35.5µM*	.	44.7µM*
CCCC(C(=O)O)n1c(O)c(C=C2N=c3ccccc3=N2)sc1=S (stereo not drawn)	-2.1%	20µM*	-12.8%	-32.0%	-15.2%	?
COc1ccc(NC(=O)CS(=O)(=O)c2cn(CC(=O)N3CCOCC3)c3ccccc23)cc1OC	32.7%	-22.3%	56.2µM*	0.8%	.	35.5µM*
COc1ccc(NC(=S)N(CCc2c(C)[nH]c3ccc(C)cc23)Cc2cccs2)cc1	10.9%	?	-0.2%	?	-23.9%	50.1µM*
Cc1cccc(N=C2Sc3nc4c(C)c(C)ccc4cc3CN2CCN2CCOCC2)c1	-4.5%	?	?	?	-10.3%	?
CCOC(=O)CNC(c1ccccc1)c1cc(Br)ccc1NC(=O)OCC (stereo not drawn)	73.7%	56.0%	7.4%	0.5%	-5.7%	112.4%[59 µM]
C/C(CC1CC(COCC(C)C)OC1=O)=N\NC(N)=S (stereo not drawn)	22.2%	-29.0%	50.1µM*	-2.9%	10.1%	8.1%
CCOc1ccccc1C(=O)Nc1c(NC)c2ccccc2oc1=O	41.6%	5.8%	.	-0.1%	.	2.0%[59 µM]
Cc1cc(C(=O)N/N=C/c2c(CO)cnc(C)c2O)c2ccccc2n1	37.6%	50.1µM*	12.0%	25.1µM*	.	70.9%
CCS(=O)(=O)c1ccc(O)c(NC(=O)Nc2cccc3ccccc23)c1	8.6%	-31.5%	-3.6%	-33.1%	.	?
CCCc1cc(C(=O)Nc2sc(C(C)=O)c(C)c2C(=O)OCC)no1	5.6%	0.0%	-20.8%	-3.4%	3.2%	?
O=C(OCC#CCSc1nnc(-c2cccc3ccccc23)o1)c1sccc1Cl	.	30.6%	.	.	.	.
c1ccc(Oc2ccccn2)cc1	32.8%	4.1%	.	.	.	.
CN(C)CCc1cc2c(c3c1ccc1ccccc13)OCO2	?	-54.2%	-4.7%	?	-3.8%	39.8µM*
Cc1ccc2nc(NC(=O)C3CCCN(S(=O)(=O)c4cccc5nsnc45)C3)sc2c1 (stereo not drawn)	-3.1%	?	-0.5%	-38.6%	-10.1%	35.5µM*
Cc1ccc(S(=O)(=O)N2CCC(C(=O)NCCCn3ccnc3)CC2)cc1	24.6%	-2.7%	26.5%	-1.4%	.	?
O=C(NC(=S)Nc1ccccc1N1CCCC1)c1ccc(F)cc1	50.1µM*	35.5µM*	?	25.1µM*	-5.3%[11.4 µM]	31.6µM*
O=C(NNC1=C(C(=O)C(F)(F)F)CCC1)c1cccc(O)c1	16.3%	-19.8%	24.7%	0.3%	-5.1%	1.1%[59 µM]
C/C(=C\c1cccc(Cl)c1Cl)C(=O)c1c(C)cc(C)[nH]c1=O	36.1%	-29.2%	17.6%	-7.6%	-1.6%	22.9%
Cc1ccc(N2C(=O)/C(=C/c3ccco3)SC2=S)cc1	-16.0%	?	?	?	-19.8%	-16.6%
CCOC(=O)N1CCC(N(CCN(C)C)C(=S)Nc2cc(Cl)cc(Cl)c2)CC1	31.5%	-6.3%	-23.6%	79.4µM*	.	?
COCCNC(=S)N(CCc1c(C)[nH]c2ccc(C)cc12)Cc1ccco1	-15.5%	?	9.6%	35.5µM*	-28.8%	44.7µM*
O=C(NCC1CCN(c2ccc(S(=O)(=O)N3CCOCC3)cc2)CC1)c1cccc(Cl)c1	10.8%	-16.6%	-5.9%	56.2µM*	.	-17.6%
SMILES	HP1b binding inh	JMJD2A Tudor	Sfp PPTase inh	BAZ2B block	L3MBTL1 block	G9a block
Clc1cccc(CN2CCC(Cc3ccccc3)CC2)c1	?	3.16µM*	?	50.1µM*	56.7%	3.55µM*
COc1ccc(S(=O)(=O)NCC(=O)NCc2cc(=O)n(C)c(=O)n2C)cc1	42.2%	-2.3%	12.6%	9.5%	.	6.1%[12.7 µM]
CCOc1ccc(-n2nc(CO)c(C(=O)NCC(c3ccccc3)c3ccccc3)n2)cc1	27.3%	1.9%	.	0.0%	.	6.7%[59 µM]
c1ccc(-c2ccc(N3CC4(CCNCC4)C3)cc2)cc1	.	.	?	.	.	-23.6%[12.7 µM]
COc1ccc(NC(=S)NC(=O)c2ccc3c(c2)OCCO3)cc1	?	?	.	.	2.6%	.
CCOC(=O)c1c(CC(C)C)csc1N	16.8%	-14.4%	1.7%	?	1.7%	39.8µM*
O=C(NCc1ccncc1)c1cccc(S(=O)(=O)Nc2ccc(F)cc2)c1	29.0%	-11.6%	.	3.5%	-7.6%	?
CCCNC(=O)c1ccc(N2CCC3(CC2)CC(c2cccc(Br)c2)=NO3)c([N+](=O)[O-])c1	21.0%	-31.4%	-0.6%	?	-12.6%	79.4µM*
COc1ccc(-n2nc(N)c(C(N)=O)n2)cc1	-19.0%	-23.3%[11.4 µM]	9.6%	?	5.6%	44.7µM*
CCCC(=O)Nc1cccc(NC(=O)c2ccccc2Br)c1	20.3%	-2.8%	14.5%	-3.6%	6.7%	6.6%[59 µM]
O=C1C2C3C=CC(C4CC34)C2C(=O)N1/N=C/c1ccc(-c2ccc(F)cc2[N+](=O)[O-])o1 (stereo not drawn)	-23.8%	?	-24.3%	?	.	8.91µM*
CC(C)CC(=O)NC(NC(=S)Nc1cccc2cccnc12)C(Cl)(Cl)Cl (stereo not drawn)	19.7%	-6.8%	-9.8%	-0.6%	4.8%	?
NC(=O)C1CCN(Cc2nc3cc(Cl)ccc3c(=O)[nH]2)CC1	2.1%	-22.0%	-7.3%	5.2%	.	6.9%[59 µM]
Cc1cccc(C)c1NC(=O)CN(CC(=O)O)CC(=O)O	.	.	44.7µM*	.	.	-6.8%[12.7 µM]
O=C(O)c1cc(S(=O)(=O)N2CCN(C(=O)c3ccco3)CC2)c(Cl)cc1Cl	30.1%	10.6%	9.6%	2.5%	.	?
Cc1ccc(COc2ccc(-c3cc(C(F)(F)F)n4nc(C)cc4n3)cc2)cc1	36.6%	1.9%	.	-20.3%	.	-19.0%[59 µM]
Cn1cccc1C1NC(=O)c2c(sc3c2CCC(C(C)(C)C)C3)N1 (stereo not drawn)	-16.8%	-25.4%	-74.3%	-3.6%	-11.1%	?
Cc1ncc(CO)c(/C=N/Nc2cccc(Cl)n2)c1O	37.2%	-35.2%	?	7.2%	.	13.9%
NS(=O)(=O)c1ccc(CNC(=O)Cc2cccs2)cc1	17.8%	?	1.1%	56.2µM*	?	70.8µM*
Nc1c(S(=O)(=O)O)cc(Nc2ccc(Cl)cc2)c2c1C(=O)c1ccccc1C2=O	.	.	15.8µM*	.	.	.
